For part of these data: Measured potencies and affinities stand elsewhere.
Key:
Design in all cases: scale not given: direction of the effect not stated beside the values
[1] = target: Protein translocase subunit SecA (Escherichia coli (strain K12)) (UniProt P10408); assay: Assay to Identify E. coli SecA ATPase Inhibitors; type: functional; settings: 30 µM
[2] = target: T1, Ubiquitin-activating enzyme e1, putative (Leishmania donovani (strain BPK282A1)) (UniProt E9BSI1); assay: Leishmania donovani Ubiquitin Activating Enzyme (LdE1); type: functional; settings: 30 µM
T1 sequence (whole entry): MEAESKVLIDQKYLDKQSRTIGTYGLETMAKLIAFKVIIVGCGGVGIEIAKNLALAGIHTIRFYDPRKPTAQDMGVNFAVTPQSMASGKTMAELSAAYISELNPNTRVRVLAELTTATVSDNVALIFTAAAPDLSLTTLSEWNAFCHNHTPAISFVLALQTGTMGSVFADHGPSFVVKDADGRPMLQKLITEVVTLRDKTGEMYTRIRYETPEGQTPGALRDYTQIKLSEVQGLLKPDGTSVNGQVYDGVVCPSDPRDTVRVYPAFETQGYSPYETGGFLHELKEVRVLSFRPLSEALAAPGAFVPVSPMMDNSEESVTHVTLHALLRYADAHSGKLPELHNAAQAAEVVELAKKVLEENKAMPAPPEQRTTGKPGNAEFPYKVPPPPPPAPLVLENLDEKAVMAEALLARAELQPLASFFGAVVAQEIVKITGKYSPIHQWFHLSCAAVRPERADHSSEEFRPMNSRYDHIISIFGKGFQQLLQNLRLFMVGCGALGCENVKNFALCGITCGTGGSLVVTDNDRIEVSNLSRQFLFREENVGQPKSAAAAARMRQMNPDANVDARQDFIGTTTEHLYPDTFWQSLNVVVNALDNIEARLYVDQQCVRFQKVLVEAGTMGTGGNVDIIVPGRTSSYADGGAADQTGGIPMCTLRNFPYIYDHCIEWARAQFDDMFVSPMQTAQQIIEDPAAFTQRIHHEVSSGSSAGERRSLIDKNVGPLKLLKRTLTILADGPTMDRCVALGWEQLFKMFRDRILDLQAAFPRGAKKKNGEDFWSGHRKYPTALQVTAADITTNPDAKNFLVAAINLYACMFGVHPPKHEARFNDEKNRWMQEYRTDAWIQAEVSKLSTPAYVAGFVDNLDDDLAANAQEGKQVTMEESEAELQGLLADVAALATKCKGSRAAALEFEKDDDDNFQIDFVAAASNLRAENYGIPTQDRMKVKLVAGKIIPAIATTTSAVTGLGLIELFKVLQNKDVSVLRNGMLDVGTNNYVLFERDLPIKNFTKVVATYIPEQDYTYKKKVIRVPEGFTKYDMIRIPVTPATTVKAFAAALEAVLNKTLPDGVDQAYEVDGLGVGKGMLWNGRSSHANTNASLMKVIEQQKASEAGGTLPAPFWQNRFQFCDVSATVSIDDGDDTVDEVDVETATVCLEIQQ

[3] = target: AMP-activated protein kinase, AMPK (Homo sapiens) (UniProt P54646+O43741+P54619+Q9UGJ0+Q9Y478+Q13131+Q9UGI9); assay: AMP-dependent Kinase enzyme assay. An in vitro enzyme assay that detects ADP turnover that is directly proportional to AMPK activity. This uses naive AMPK that is activated during the assay with MK-8722; type: functional; settings: 30 µM
[4] = target: Sialic acid-binding Ig-like lectin 9 (Homo sapiens) (UniProt Q9Y336); assay: Hs-Siglec9 ALPHAscreen SOP 20170721; settings: 10 µM
[5] = tested on: Trypanosoma cruzi; assay: Trypanosoma cruzi phosphomannomutase and mannose-1-phosphate guanylyltransferase assay; type: functional; settings: 10 µM
[6] = target: T2, Arginase-2, mitochondrial (Homo sapiens) (UniProt P78540); assay: in vitro enzyme assay to detect the production of urea directly proportional to the activity of Arginase II; type: functional; settings: 33.3 µM; also: in the data most compounds retested in dose-response had high values
T2 sequence (whole entry): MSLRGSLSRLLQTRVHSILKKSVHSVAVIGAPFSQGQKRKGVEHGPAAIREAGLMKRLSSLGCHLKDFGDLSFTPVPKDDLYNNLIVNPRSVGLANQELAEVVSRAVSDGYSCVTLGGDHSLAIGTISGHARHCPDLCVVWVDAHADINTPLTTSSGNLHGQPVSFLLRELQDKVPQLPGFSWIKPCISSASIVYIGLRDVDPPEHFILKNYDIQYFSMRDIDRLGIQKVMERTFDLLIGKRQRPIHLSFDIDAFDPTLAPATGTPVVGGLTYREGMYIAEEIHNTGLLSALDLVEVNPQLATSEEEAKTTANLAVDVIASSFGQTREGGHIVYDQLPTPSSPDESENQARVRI

[7] = target: T3, Proteasome subunit beta (Trypanosoma cruzi) (UniProt O96673); assay: Trypanosoma cruzi proteasome chymotrypsin-like activity (TcProtChymo) assay.; also: in the data most compounds retested in dose-response had high values; type: functional; settings: 9.37 µM
T3 sequence (whole entry): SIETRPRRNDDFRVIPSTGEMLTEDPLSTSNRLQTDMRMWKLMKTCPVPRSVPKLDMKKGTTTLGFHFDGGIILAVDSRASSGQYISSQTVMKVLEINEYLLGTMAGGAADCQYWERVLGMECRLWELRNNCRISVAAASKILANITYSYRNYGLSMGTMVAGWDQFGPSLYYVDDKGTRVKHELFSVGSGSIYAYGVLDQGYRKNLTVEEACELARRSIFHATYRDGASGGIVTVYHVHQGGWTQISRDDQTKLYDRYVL

[8] = species: Homo sapiens; assay: To identify inhibition of the IFN signalling (Jak-Stat) pathway via expression of an eGFP reporter gene under the control of an IFN-stimulated response element (ISRE) containing MxA promoter.; type: functional; settings: 30 µM
[9] = target: T4, Tyrosyl-tRNA synthetase, putative (Trypanosoma cruzi (strain CL Brener)) (UniProt Q4DSP6); assay: Trypanosoma cruzi tyrosyl tRNA synthetase (TcYRS) _High Tyrosine SOP; type: functional; settings: 30 µM; also: in the data most compounds retested in dose-response had high values
T4 sequence (whole entry): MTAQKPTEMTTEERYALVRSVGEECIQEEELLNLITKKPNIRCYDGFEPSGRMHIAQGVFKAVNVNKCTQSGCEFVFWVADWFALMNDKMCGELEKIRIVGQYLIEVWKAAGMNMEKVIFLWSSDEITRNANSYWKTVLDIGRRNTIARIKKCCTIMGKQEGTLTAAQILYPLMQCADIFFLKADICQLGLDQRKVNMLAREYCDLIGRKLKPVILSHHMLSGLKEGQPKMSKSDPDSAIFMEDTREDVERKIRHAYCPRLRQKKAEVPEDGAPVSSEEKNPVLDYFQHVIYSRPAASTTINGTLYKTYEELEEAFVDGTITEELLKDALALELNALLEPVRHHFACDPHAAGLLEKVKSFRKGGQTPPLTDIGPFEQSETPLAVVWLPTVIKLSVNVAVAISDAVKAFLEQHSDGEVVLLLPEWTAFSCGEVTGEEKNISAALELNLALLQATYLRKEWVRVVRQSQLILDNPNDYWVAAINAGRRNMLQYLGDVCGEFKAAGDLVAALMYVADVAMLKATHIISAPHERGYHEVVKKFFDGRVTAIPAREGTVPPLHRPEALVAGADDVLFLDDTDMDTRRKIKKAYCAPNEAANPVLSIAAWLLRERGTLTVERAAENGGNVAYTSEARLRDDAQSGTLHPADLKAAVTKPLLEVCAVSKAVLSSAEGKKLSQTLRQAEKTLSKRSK

[10] = target: T4, Tyrosyl-tRNA synthetase, putative (Trypanosoma cruzi (strain CL Brener)); assay: Trypanosoma cruzi tyrosyl tRNA synthetase (TcYRS) SOP; type: functional; settings: 30 µM
[11] = target: Chromo domain-containing protein 1 (Saccharomyces cerevisiae (strain ATCC 204508 / S288c) (Baker's yeast)) (UniProt P32657); assay: ScCHD-1 Enzyme Inhibition Assay; type: functional; settings: 30 µM; also: in the data most compounds retested in dose-response had high values
Chain of Chromo domain-containing protein 1 (Saccharomyces cerevisiae (strain ATCC 204508 / S288c) (Baker's yeast)) (P32657 whole entry, the tested form may be a part): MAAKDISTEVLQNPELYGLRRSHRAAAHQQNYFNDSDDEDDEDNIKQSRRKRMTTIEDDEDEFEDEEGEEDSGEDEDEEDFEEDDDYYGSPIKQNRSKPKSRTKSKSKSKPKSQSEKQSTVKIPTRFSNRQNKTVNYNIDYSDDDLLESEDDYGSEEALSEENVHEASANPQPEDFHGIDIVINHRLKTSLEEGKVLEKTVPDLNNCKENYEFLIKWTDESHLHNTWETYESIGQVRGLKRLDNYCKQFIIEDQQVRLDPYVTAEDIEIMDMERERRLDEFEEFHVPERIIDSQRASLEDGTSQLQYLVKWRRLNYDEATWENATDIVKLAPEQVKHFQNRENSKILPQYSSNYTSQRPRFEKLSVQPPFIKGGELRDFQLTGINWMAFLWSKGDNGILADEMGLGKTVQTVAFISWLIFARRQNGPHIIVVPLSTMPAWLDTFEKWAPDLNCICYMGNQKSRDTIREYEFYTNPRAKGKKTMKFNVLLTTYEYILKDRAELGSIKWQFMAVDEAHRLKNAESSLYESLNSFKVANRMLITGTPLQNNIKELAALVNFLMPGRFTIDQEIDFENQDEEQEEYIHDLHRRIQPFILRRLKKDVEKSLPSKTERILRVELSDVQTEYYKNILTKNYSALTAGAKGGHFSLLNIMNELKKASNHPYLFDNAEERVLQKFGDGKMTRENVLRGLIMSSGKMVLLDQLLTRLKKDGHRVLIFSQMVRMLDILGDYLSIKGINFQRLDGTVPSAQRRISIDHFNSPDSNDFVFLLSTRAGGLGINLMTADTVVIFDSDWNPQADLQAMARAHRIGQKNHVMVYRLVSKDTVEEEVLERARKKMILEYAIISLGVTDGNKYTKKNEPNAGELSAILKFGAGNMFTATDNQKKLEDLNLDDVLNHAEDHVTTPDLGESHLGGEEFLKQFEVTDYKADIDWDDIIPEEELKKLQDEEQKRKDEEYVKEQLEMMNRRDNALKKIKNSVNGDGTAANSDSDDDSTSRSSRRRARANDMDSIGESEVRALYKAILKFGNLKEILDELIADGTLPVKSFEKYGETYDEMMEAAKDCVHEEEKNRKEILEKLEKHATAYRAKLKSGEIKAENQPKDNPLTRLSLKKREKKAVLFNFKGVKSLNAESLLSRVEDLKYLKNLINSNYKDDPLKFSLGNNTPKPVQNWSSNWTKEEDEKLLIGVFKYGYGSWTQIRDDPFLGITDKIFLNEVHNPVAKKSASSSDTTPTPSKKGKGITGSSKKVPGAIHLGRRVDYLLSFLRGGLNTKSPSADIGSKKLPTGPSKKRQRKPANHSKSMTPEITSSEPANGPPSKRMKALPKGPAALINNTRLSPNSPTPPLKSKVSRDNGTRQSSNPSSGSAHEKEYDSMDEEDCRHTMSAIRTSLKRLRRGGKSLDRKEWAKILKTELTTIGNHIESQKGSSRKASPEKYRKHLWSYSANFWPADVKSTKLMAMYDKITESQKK

Chain of Sialic acid-binding Ig-like lectin 9 (Homo sapiens) (Q9Y336 whole entry): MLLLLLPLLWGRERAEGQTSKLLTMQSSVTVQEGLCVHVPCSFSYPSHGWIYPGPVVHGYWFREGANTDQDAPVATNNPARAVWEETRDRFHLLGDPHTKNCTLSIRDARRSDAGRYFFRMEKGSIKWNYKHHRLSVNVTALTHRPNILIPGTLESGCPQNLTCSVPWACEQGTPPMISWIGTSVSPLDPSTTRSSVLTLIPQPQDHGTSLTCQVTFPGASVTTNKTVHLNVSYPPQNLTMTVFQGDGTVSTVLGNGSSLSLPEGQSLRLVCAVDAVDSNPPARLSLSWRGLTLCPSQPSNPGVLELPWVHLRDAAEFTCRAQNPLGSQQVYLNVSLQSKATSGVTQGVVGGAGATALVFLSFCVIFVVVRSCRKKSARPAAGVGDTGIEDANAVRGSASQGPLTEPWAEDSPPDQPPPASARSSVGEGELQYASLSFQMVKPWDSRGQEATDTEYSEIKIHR
Chain of Protein translocase subunit SecA (Escherichia coli (strain K12)) (P10408 whole entry): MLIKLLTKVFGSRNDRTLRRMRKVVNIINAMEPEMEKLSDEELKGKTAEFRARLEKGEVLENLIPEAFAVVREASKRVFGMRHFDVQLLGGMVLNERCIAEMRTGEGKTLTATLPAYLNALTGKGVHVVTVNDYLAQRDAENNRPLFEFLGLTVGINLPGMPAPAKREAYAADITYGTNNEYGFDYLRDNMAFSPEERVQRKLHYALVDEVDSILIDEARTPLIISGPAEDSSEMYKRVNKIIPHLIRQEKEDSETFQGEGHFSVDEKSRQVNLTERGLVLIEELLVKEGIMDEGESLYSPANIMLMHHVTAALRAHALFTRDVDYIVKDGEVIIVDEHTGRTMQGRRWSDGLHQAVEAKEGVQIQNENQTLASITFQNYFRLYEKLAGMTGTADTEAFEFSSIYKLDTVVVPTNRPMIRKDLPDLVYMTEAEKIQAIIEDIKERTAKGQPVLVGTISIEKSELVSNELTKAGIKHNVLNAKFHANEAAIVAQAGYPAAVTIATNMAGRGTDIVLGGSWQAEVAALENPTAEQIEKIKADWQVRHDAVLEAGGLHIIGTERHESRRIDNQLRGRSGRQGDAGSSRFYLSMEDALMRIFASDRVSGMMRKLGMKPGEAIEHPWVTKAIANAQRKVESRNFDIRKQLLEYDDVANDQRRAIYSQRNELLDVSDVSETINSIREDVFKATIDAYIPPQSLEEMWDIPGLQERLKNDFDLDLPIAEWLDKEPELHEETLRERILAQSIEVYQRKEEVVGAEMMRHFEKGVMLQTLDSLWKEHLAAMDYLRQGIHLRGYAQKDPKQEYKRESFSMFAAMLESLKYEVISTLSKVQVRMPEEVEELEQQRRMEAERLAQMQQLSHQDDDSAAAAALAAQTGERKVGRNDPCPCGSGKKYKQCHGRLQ

| SMILES | Percent Effect [1] [%] | Percent Effect [2] [%] | Percent Effect [3] [%] | Percent Effect [4] [%] | Percent Effect [5] [%] | Percent Effect [6] [%] | Percent Effect [7] [%] | Percent Effect [8] [%] | Percent Effect [9] [%] | Percent Effect [10] [%] | Percent Effect [11] [%] |
| --- | --- | --- | --- | --- | --- | --- | --- | --- | --- | --- | --- |
| CC1CN(C)c2ccccc2CN1C(=O)CSc1ccncc1 (stereo unspecified) | -1.53 | 11 | 2.54 | 1.63 | 0.783 | 2.73 | 2.48 | 17.3 | 6.45 | 7.5 | -6.19 |
| CCS(=O)(=O)NC(C(=O)NC)c1ccc(F)c(F)c1 (stereo unspecified) | -1.19 | 2.7 | -9.93 | 0.659 | 0.195 | 2.92 | 10.7 | -11.3 | 9.9 | 20.7 | -7.3 |
| Cc1nc(C2CCCN2CCCS(=O)(=O)N(C)C)no1 (stereo unspecified) | -4.22 | 28.9 | -4.98 | -5.59 | 2.26 | -0.383 | 13.4 | 10.9 | -5.39 | 17.1 | -9.28 |
| COc1ccc(CN(C)C(=O)NCc2c(C)cc(C)[nH]c2=O)cc1 | -4.97 | 15.8 | -2.27 | -2.15 | -0.84 | 1.08 | 2.12 | 9.7 | 3.45 | 18.5 | -0.177 |
| COc1ccc(OCC(=O)NC(C)c2ccccc2)c(C(=O)O)c1 (stereo unspecified) | -7.92 | 0 | -0.906 | 3.42 | -4.4 | -0.744 | 6.78 | -2.11 | -1.07 | -1.24 | -2.92 |
| COc1ccc(C)cc1CN1CCCC1c1noc(C2CC2)n1 (stereo unspecified) | -1.46 | -2.7 | -7.59 | -1.73 | 5.85 | -9.8 | 18.7 | 67.4 | 9.9 | 18.3 | -3.74 |
| O=C(O)c1nnn(-c2ccc(OC(F)(F)F)cc2)c1-c1ccncc1 | -2.53 | 21.1 | -1.66 | -2.5 | 3.8 | 3.55 | 20.4 | 2.21 | 3.19 | 15.6 | 41.3 |
| Cc1cccc(-c2noc(CN3CC(n4cc(C)cn4)C3)n2)c1 | -0.775 | -13 | -3.33 | 7.4 | 5.24 | -2.85 | 27.4 | 26.4 | 1.94 | 14.6 | -5.58 |
| CC(C)(CNC(=O)NCCOc1cccc(F)c1)C(N)=O | -3.85 | 7.89 | 1.82 | 8.76 | 0.94 | 2.3 | 0.167 | -5.69 | 6.37 | 17.1 | -6.58 |
| Cn1ccnc1CN1CCN(CC(O)c2cccc(F)c2)CC1 (stereo unspecified) | -1.52 | 18.2 | -1.07 | 4.38 | -0.49 | -1.9 | 15.4 | -1.78 | 6.67 | 18.8 | -11.3 |
| Cc1cc(CNC(=O)N2CCCN(Cc3ccccc3)CC2)no1 | -3.91 | 12.7 | -1.73 | 0.846 | -5.38 | -2.66 | 10.7 | 18.1 | 2.46 | 11.4 | -4.24 |
| CN(Cc1ncc[nH]1)S(=O)(=O)c1cccc(C(=O)N2CCOCC2)c1 | -6.58 | 5.48 | 4.01 | 0.744 | -1.76 | 1.82 | 7.1 | 0.0404 | 2.15 | 7.5 | -7.89 |
| CC(NC1(CNC(=O)Cn2cccn2)CCOCC1)c1ccccc1 (stereo unspecified) | -5.93 | 13.5 | -3.26 | 21.8 | 6.35 | 3.72 | 9.01 | -4.77 | 0 | 16.1 | -5.87 |
| CN1C[C@H]2CCN(C(=O)NC3CCCC3)CC[C@H]2S1(=O)=O | 1.67 | -4 | 10.5 | -0.732 | -5.7 | 29.4 | 4.62 | -1.7 | 1.06 | -2.56 | -5.65 |
| Cc1nn(C)c(C)c1CNCc1ccnc(N2CCOCC2)c1 | -6.06 | 1.27 | 2.39 | -0.497 | 2.56 | -0.645 | -1.03 | 24 | -1.04 | -2.53 | -31.5 |
| COCc1noc(C2(c3ccc(Br)cc3)CCOCC2)n1 | -2.85 | -2.7 | 1.95 | -4.39 | -6.95 | 1.91 | 9.83 | 4.48 | -1.59 | 4.88 | -3.06 |
| C[C@H]1C[C@H]2CN(C(=O)c3ccncn3)CC[C@H]2O1 | -6.88 | 2.7 | -0.849 | -1.39 | 2.54 | 2.08 | 12.1 | -0.328 | 6.93 | 1.22 | -3.3 |
| CN(C)c1ncc(CN2CCOC(C(=O)Nc3ccccc3)C2)cn1 (stereo unspecified) | -0.531 | 16 | 2.21 | -8.34 | 2.36 | 71.6 | 18.6 | 23.5 | 3.19 | 14.1 | -7.74 |
| Cc1nc(C)c(C(=O)NCCNC(=O)c2ccc(F)cc2F)s1 | -1.94 | 10.8 | -1.06 | 22.4 | 5.85 | -4.25 | 15.8 | 16.4 | 8.91 | 23.2 | -8.6 |
| Cc1nn(CC(=O)N2CCN(c3ccccc3F)CC2)c(C)c1Cl | 0.317 | 15.6 | 4.64 | 2.9 | 1.87 | -24.8 | 25.5 | 9.79 | 4.3 | 23.5 | 1.69 |
| Cc1nc(NC(=O)CN2CCc3c(nc(C(C)C)n3C)C2)sc1C | -3.02 | 5.41 | -2.02 | 11 | 8.69 | -1.43 | 19.8 | 15 | 6.88 | 19.5 | -1.68 |
